# Only some compounds are listed: those with a hit (about 3.6% of all), similar ones and a draw of the others.
# Pf apPOL inh – Pf-apPOL DNA polymerase inhibition | Recombinant Pf-apPOL, molecular beacon fluorescence, 1.5 h | inhibition, % at 10 µM | 210,000 tested, 0.25% active
# mHTT-CaM PPI inh – mHTT-calmodulin interaction abrogation. P42858. AlphaScreen His-mHTT/GST-CaM binding, luminescence. inhibition, % at 15 µM. 190,000 tested, 3.6% active. AID 1671202
# Numbers stand for hits; 0 = inactive; - = no result given; + = active, no number; ! = a repeat was not active. Rule as the data show it: active = inhibition above about 50%; inactive = the rest.
SMILES,Pf apPOL inh,mHTT-CaM PPI inh
COc1cc(/C=C2/C(=O)N(c3ccc(C)cc3)N=C2C)c([N+](=O)[O-])cc1OC,0,0
CCOc1ccc(C(C)NC(=O)c2cc(NC(C)=O)cc3nc(C)ccc23)cc1 (stereo not drawn),0,0
CCN(C(=O)c1coc(=O)c2ccccc12)c1ccccc1F,0,0
CC(=O)NC(=O)c1cc2cc(Br)ccc2oc1=Nc1ccc(F)cc1F,0,0
COc1cc(O)c(C(CC(=O)N2CCCC2)c2ccc3c(c2)OCO3)c(OC)c1 (stereo not drawn),0,0
Cc1ccc(-c2ccc(N)cc2)o1,0,55
O=c1[nH]c2ccc(Cl)cc2c(-c2ccccc2)c1N1CCN(Cc2ccc3c(c2)OCO3)CC1,0,100
CCCCC[C@@H](C)N1C[C@@H](COCc2ccccc2)Oc2cc(N3CC[C@@H](N(C)C)C3)ccc2S1(=O)=O,0,100.2
Cc1oc(C(=O)O)cc1COc1ccc2c(C)c(C)c(=O)oc2c1C,0,0
Cc1ccccc1NC(=O)CN1C(=O)CC(c2ccccc2)=Nc2cccnc21,0,0
COC(=O)c1[nH]c2c(c1C)C(=O)CC(C)(C)C2,-,0
O=C(CC(=O)c1ccccc1O)c1cccc(F)c1,0,57
CCCCOc1ccc(C(=O)Nc2c3c(nn2-c2ccc(C)cc2)CS(=O)(=O)C3)cc1,0,0
Nc1nnc(-c2ccccc2)s1,0,0
O=c1cc(-c2ccccc2[N+](=O)[O-])oc2ccccc12,0,0
Cc1cc(N)c(-n2c(C)c3c(C)nnc(C)c3c2C)cc1C,0,87.7
c1cnc(-c2n[nH]c(C3CCCN(CC4CCCCC4)C3)n2)cn1 (stereo not drawn),0,54.1
COCCNC(=O)c1cnn2c(C)c(Cc3ccc(F)cc3)c(C)nc12,0,0
O=C(CSc1nnc(NC(=O)c2cccs2)s1)NCc1ccccc1Cl,0,0
COc1ccc(C2=NC3(CCCCC3)N(CC(=O)Nc3ccc(F)cc3)C2=O)cc1,0,66
O=C1CSC(c2ccc(F)cc2)N1c1ccc(Cl)c(Cl)c1 (stereo not drawn),0,0
O=S1(=O)N=C(N/N=C/c2cc(Cl)ccc2O)c2ccccc21,-,+
COc1ccccc1[C@H]1C(c2ccc(F)cc2)=NN(c2ccccc2)[C@@H]1CO,0,67
COc1cccc(C2=NC(C)(C)NC(c3cc(Cl)ccc3O)C2)c1 (stereo not drawn),0,100
COc1ccc(CNC(=O)c2cccc(N3CCNC(c4ccccc4)C3)n2)c(OC)c1 (stereo not drawn),0,97
SMILES,Pf apPOL inh,mHTT-CaM PPI inh
Fc1ccc(NCc2nc3ccccc3n2Cc2ccccc2)cc1,0,50.0
COc1ccccc1C1=NN(C(=O)CN2CCCCC2)C(c2cccc(F)c2)C1 (stereo not drawn),0,0
Cc1ccc(C(=O)N2CCC(CCNS(=O)(=O)c3c(C)cc(C)cc3C)CC2)cc1,0,0
Cc1nn(C(=O)CCN2C(=O)c3ccccc3C2=O)c(C)c1Br,71,0
CC(=O)N(C1=C(N2CCCCC2)C(=O)c2ccccc2C1=O)c1cccc(F)c1,0,0
CN(CCc1ccccn1)C(=O)Cn1ccc2ccccc2c1=O,0,0
CN1N=C(C(=O)O)CCC1=O,-,0
O=S(=O)(c1ccccc1)N1CCN(Cc2nc3ccccc3[nH]2)CC1,0,0
CC(=O)N1c2ccccc2CCc2ccc([N+](=O)[O-])cc21,0,0
COc1ccc(-n2nc3c(c2NC(C)=O)CSC3)cc1,0,0
O=C(NCc1ccc(Cl)cc1)C1CCN(c2cncnc2N2CCCC2)CC1,0,70
CN(Cc1ccccc1)Cc1ccc(O)cc1,0,0
CCCC1c2ccc(C)n2CCN1C(=O)Nc1ccc(C)c(F)c1 (stereo not drawn),0,0
COc1ccc(OC)c(C2Nc3ccc4ncccc4c3C3=C2C(=O)CC(C)(C)C3)c1 (stereo not drawn),0,0
NC(=O)c1ccccc1N=Cc1ccc([N+](=O)[O-])o1,0,0
CNC(=O)c1cc(N(C)C)nc2ccccc12,0,0
COc1cccc(C=C2Oc3c(ccc(O)c3CN3CCOCC3)C2=O)c1,0,0
N#Cc1c(-c2ccco2)cc(-c2ccco2)[nH]c1=O,93,-
Cc1ccccc1NC(=O)C1CCCN(S(=O)(=O)c2ccc(Br)s2)C1 (stereo not drawn),0,0
O=C(Nc1ccc(Cl)c(Cl)c1)c1ccc(F)c(S(=O)(=O)NCc2ccc(F)cc2)c1,0,0
CCOC1=NN(c2ccc([N+](=O)[O-])cc2)C(=O)/C1=C/c1ccc(Cl)c(Cl)c1,0,0
O=C(Cc1ccccc1)NC(c1ccccc1Cl)c1ccc2cccnc2c1O (stereo not drawn),0,100.0
O=C(CSc1cn(Cc2ccc(Cl)cc2)c2ccccc12)NCc1ccco1,0,54
Cc1ccc(N2COc3cc4c(cc3C2)OCO4)cc1,0,0
CN1CCN(Cc2c(O)ccc3c2OC(=Cc2c[nH]c4ccccc24)C3=O)CC1,0,0
Cc1cccc(C2=NN(c3ccccc3)[C@@H](C(=O)N3CCOC3=O)[C@@H]2c2ccccc2)c1,0,0
